The source of these data is PubChem BioAssay (NCI).

Some test systems named below: SK-MEL-2 melanoma; EKVX NSCLC; SN12C renal; UO-31 renal; TK-10 renal; ACHN renal; CAKI-1 renal; A498 renal; CCRF-CEM leukemia; MOLT-4 leukemia; SR leukemia; RPMI-8226 leukemia; OVCAR-8 ovarian; OVCAR-5 ovarian; SK-OV-3 ovarian; IGROV1 ovarian; OVCAR-3 ovarian; HS 578T breast; NCI/ADR-RES ovarian.
Experiment in all cases: NCI-60 one-dose screen, 48 h (100 = growth as untreated, 0 = no growth, -100 = all killed)
What all share (details): 10 µM unless noted

This is part of a sample that, as a whole, favours compounds with a hit. Of some 83,000 tested, about 20% had one in any assay.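 For each line, cells grew in 96-well plates with the test compound present at a single concentration for 48 hours.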 Values without a mark were called inactive. Active and inactive are the calls of the source. The calls were made as follows: active = growth percent below 10; inactive = the rest.

For the compound `C[C@H]1[C@H](C)CC[C@]2(C(=O)N3CCN(C)CC3)CC[C@]3(C)C(=CC[C@@H]4[C@@]5(C)C/C(=C/c6ccco6)C(=O)C(C)(C)[C@@H]5CC[C@]43C)[C@H]12`, the growth with SK-MEL-2 melanoma was 42.1% [100 µM]; in the assay with EKVX NSCLC it was 42.3% [100 µM]; with SN12C renal it was 28% [100 µM]; in the assay on UO-31 renal, -97.5% [100 µM] (active); with TK-10 renal, 43.7% [100 µM]; with ACHN renal, 20.8% [100 µM]. The growth with CAKI-1 renal is 26.2% [100 µM]; with A498 renal, 53.8% [100 µM]; in the assay with CCRF-CEM leukemia, 16.5% [100 µM]; in the assay with MOLT-4 leukemia, 22.6% [100 µM]; in the assay with SR leukemia, 32% [100 µM]; in the assay on RPMI-8226 leukemia, 19.5% [100 µM]. The growth with OVCAR-8 ovarian was 25.4% [100 µM]; in the assay on OVCAR-5 ovarian, 63.5% [100 µM]; with SK-OV-3 ovarian it was 59.3% [100 µM]; in the assay with IGROV1 ovarian, 3.24% [100 µM] (active); in the assay with OVCAR-3 ovarian, 40.1% [100 µM]; in the assay on HS 578T breast it was 53.2% [100 µM]. The growth in the assay on NCI/ADR-RES ovarian was 37.9% [100 µM].

Turning to `COc1ccc(-c2c(C)nn3c(NCCN4CCOCC4)cc(C)nc23)cc1OC`, the growth in the assay on SK-MEL-2 melanoma is 104%; in the assay on EKVX NSCLC it was 83.9%; in the assay with SN12C renal, 100%; with UO-31 renal, 104%; in the assay on TK-10 renal, 102%; in the assay with ACHN renal, 106%. The growth in the assay with CAKI-1 renal was 75.2%; with A498 renal, 78%; with CCRF-CEM leukemia, 97.6%; with MOLT-4 leukemia, 90.2%; in the assay with SR leukemia, 79.8%; in the assay with RPMI-8226 leukemia, 105%. Also, the growth is 103% with OVCAR-8 ovarian; 94.3% with OVCAR-5 ovarian; 101% in the assay on SK-OV-3 ovarian; 117% in the assay with IGROV1 ovarian; 103% with OVCAR-3 ovarian; 79% with HS 578T breast. The growth in the assay with NCI/ADR-RES ovarian was 99.8%.

As to `COC(=O)C(=Cc1ccccc1[N+](=O)[O-])C(=O)OC`, the growth in the assay on SK-MEL-2 melanoma was 73.5%; in the assay with EKVX NSCLC it was 51.4%; with SN12C renal it was 51.1%; in the assay on UO-31 renal it was 31.2%; in the assay with TK-10 renal, 14.7%; in the assay with ACHN renal, 48.7%. Besides, the growth with CAKI-1 renal is 31.2%; with A498 renal, 69.1%; in the assay with CCRF-CEM leukemia, -1.09% (active); in the assay on MOLT-4 leukemia it was 4.68% (active); in the assay on SR leukemia, -22.3% (active); in the assay on RPMI-8226 leukemia, -18.6% (active). In addition, the growth in the assay with OVCAR-8 ovarian is 49.8%; with OVCAR-5 ovarian it was 56.6%; in the assay with SK-OV-3 ovarian, 69.7%; in the assay with IGROV1 ovarian it was 37.9%; with OVCAR-3 ovarian, -17.9% (active); in the assay on HS 578T breast, 34.5%. Besides, the growth with NCI/ADR-RES ovarian is 21.9%.

Consider `C=C(C)[C@@H]1CC[C@]2(C(=O)N3CCN(C)CC3)CC[C@]3(C)[C@H](CC[C@@H]4[C@@]5(C)C/C(=C/c6ccncc6)[C@H](O)C(C)(C)[C@@H]5CC[C@]43C)[C@@H]12`, for which the growth in the assay with SK-MEL-2 melanoma was -60.1% [100 µM] (active); in the assay with EKVX NSCLC, -1.55% [100 µM] (active); in the assay with SN12C renal, -44.2% [100 µM] (active); with UO-31 renal, -61.4% [100 µM] (active); with TK-10 renal, 22% [100 µM]; in the assay with ACHN renal, -0.441% [100 µM] (active). For the same compound, the growth with CAKI-1 renal was 12.1% [100 µM]; in the assay on A498 renal, -28.9% [100 µM] (active); in the assay with CCRF-CEM leukemia, -5.24% [100 µM] (active); in the assay with MOLT-4 leukemia, -24.4% [100 µM] (active); in the assay with SR leukemia it was -14.3% [100 µM] (active); with RPMI-8226 leukemia, -26.6% [100 µM] (active). The growth with OVCAR-8 ovarian was -57.9% [100 µM] (active); in the assay with OVCAR-5 ovarian, 7.38% [100 µM] (active); in the assay on SK-OV-3 ovarian, 0.185% [100 µM] (active); in the assay with IGROV1 ovarian, -23.5% [100 µM] (active); in the assay with OVCAR-3 ovarian, -50% [100 µM] (active); in the assay on HS 578T breast, -19.5% [100 µM] (active). The growth in the assay on NCI/ADR-RES ovarian was -64% [100 µM] (active).

With `CC(=O)OC[C@]12CC[C@@H](C(=O)CBr)[C@@H]1[C@H]1CC[C@@H]3[C@@]4(C)CCCNC(C)(C)[C@@H]4CC[C@@]3(C)[C@]1(C)CC2`, the growth with SK-MEL-2 melanoma was -80.8% [100 µM] (active); in the assay with EKVX NSCLC it was -81% [100 µM] (active); with SN12C renal, -37.8% [100 µM] (active); in the assay with UO-31 renal, -99.3% [100 µM] (active); in the assay with TK-10 renal it was -92.4% [100 µM] (active); in the assay on ACHN renal it was -90.1% [100 µM] (active). For the same compound, the growth is -96.1% [100 µM] (active) in the assay with CAKI-1 renal; -84.5% [100 µM] (active) with A498 renal; -32.5% [100 µM] (active) with CCRF-CEM leukemia; -23.2% [100 µM] (active) in the assay on MOLT-4 leukemia; 14.7% [100 µM] in the assay on SR leukemia; -36.1% [100 µM] (active) in the assay with RPMI-8226 leukemia. Besides, the growth in the assay on OVCAR-8 ovarian was -26.1% [100 µM] (active); with OVCAR-5 ovarian it was -74.4% [100 µM] (active); in the assay with SK-OV-3 ovarian it was -86.8% [100 µM] (active); in the assay on IGROV1 ovarian it was -61.3% [100 µM] (active); with OVCAR-3 ovarian it was -85.3% [100 µM] (active); in the assay on HS 578T breast, -22.7% [100 µM] (active). For the same compound, the growth in the assay with NCI/ADR-RES ovarian is -38.8% [100 µM] (active).

`O=C1Nc2ccccc2/C1=C/C(=O)c1ccc(N2CCOCC2)cc1`: the growth is 99% in the assay on SK-MEL-2 melanoma; 98% with EKVX NSCLC; 93.7% in the assay on SN12C renal; 59.6% with UO-31 renal; 102% with TK-10 renal; 72.7% in the assay on ACHN renal. Besides, the growth in the assay on CAKI-1 renal was 78.4%; in the assay on A498 renal it was 89.7%; in the assay with CCRF-CEM leukemia, 9.92% (active); with MOLT-4 leukemia it was 47.8%; in the assay on SR leukemia it was 26.7%; in the assay on RPMI-8226 leukemia, 79.6%. Moreover, the growth was 82.9% in the assay with OVCAR-8 ovarian; 96.9% in the assay on OVCAR-5 ovarian; 106% in the assay on SK-OV-3 ovarian; 70.3% in the assay with IGROV1 ovarian; 60.9% in the assay with OVCAR-3 ovarian; 84% with HS 578T breast. In addition, the growth in the assay with NCI/ADR-RES ovarian was 100%.
